SMILES strings stand for the structures. Several values for one entry are separate records, joined by “and”; a condition that tells them apart may be missing. Equal values may be shown once. Inconclusive results are not listed. A call without a number means that no potency is given here. Where a structure was tested more than once in an assay, its records may differ in their call. Activity calls are given as the source filed them. Unless noted, the call rests on the fitted dose curve; in most records, active means well fitted cell-killing curve with a large enough effect in the repeat runs; inconclusive means weak or mixed curves, or effect the other way; inactive means flat fitted curve, though single readings scatter.
Potency means the concentration at half of the fitted maximal effect.

The nature of one assay: Nuclear factor erythroid 2-related factor 2/antioxidant responsive element (Nrf2/ARE) small molecule agonists: qHTS cell viability counter screen in human keratinocytes (AID 1919968). Further: nearly all actives have a fitted effect of over 55% in size. Conditions: KeratinoSens HaCaT ARE cells viability, CellTiter-Fluor, 24 h; series mostly up to 92.4 µM. A digest of the protocol:
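In human HaCaT keratinocytes stably expressing an ARE-driven luciferase, compound exposure lasted 23 h at 37 C under 5% CO2. Viable cells are quantified with a protease-based fluorogenic reagent (CellTiter-Fluor) read 1 h after addition.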
In general terms: Quantitative high-throughput screening tests each substance at several concentrations.
With `O=C1O[C@H]([C@H](O)CO)C(O)=C1O`, the Potency entry is “inactive”.

As to `COC(=O)c1ccc(O)cc1`, the Potency entry was “inactive”.

For the compound `S=c1nc[nH]c2nc[nH]c12`, the Potency result is “inactive”.

For the compound `C[C@]12CCC(=O)C=C1CC[C@@H]1[C@@H]2C(=O)C[C@@]2(C)[C@H]1CC[C@]2(O)C(=O)CO`, the Potency result is “inactive”.

As to `C/C=C/C(=O)N(CC)c1ccccc1C`, the Potency result is “inactive”.

For `O=c1c(-c2ccc(O)cc2)coc2cc(O)cc(O)c12`, the Potency entry was “inactive”.

Turning to `CN(N=O)C(=O)N[C@@H]1[C@@H](O)[C@H](O)[C@@H](CO)O[C@@H]1O`, the Potency result is “inactive”.

With `CCCCC1C(=O)N(c2ccccc2)N(c2ccccc2)C1=O`, the Potency entry is “inactive”.

Turning to `CC12CCC(CC1)C(C)(C)O2`, the Potency result is “inactive”.

Consider `OC[C@@H](O)[C@@H](O)[C@H](O)[C@H](O)CO`, for which the Potency entry was “inactive”.

`CCCN(CCC)S(=O)(=O)c1ccc(C(=O)O)cc1`: the Potency result is “inactive”.

Regarding `Cc1ncc([N+](=O)[O-])n1CCO`, the Potency result is “inactive”.

Take `CCCCOC(=O)c1ccc(N)cc1`: the Potency result is “inactive”.

As for `C#C[C@]1(O)CC[C@H]2[C@@H]3CCC4=CC(=O)CC[C@@H]4[C@H]3CC[C@@]21CC`, the Potency result was “inactive”.

On to `c1ccc2c(c1)c1cccc3ccc4cccc2c4c31`, for which the Potency entry is “inactive”.

For the compound `CC1(C)O[C@@H]2C[C@H]3[C@@H]4C[C@H](F)C5=CC(=O)CC[C@]5(C)[C@H]4[C@@H](O)C[C@]3(C)[C@]2(C(=O)CO)O1`, the Potency entry is “inactive”.

Take `CC(C)=CCC/C(C)=C/CO`: the Potency entry is “inactive”.

For the compound `CN1C(C(=O)Nc2ccccn2)=C(O)c2ccccc2S1(=O)=O`, the Potency entry is “inactive”.

With `Cc1noc(NS(=O)(=O)c2ccc(N)cc2)c1C`, the Potency result was “inactive”.

For `Cc1cc(=O)n(-c2ccccc2)n1C`, the Potency entry is “inactive”.

As to `CC(C)(Oc1ccc(C2CC2(Cl)Cl)cc1)C(=O)O` (stereo not given), the Potency entry was “inactive”.

Take `OC[C@@H](O)[C@@H](O)[C@H](O)[C@@H](O)CO`: the Potency result was “inactive”.

Regarding `OC(Cn1cncn1)(Cn1cncn1)c1ccc(F)cc1F`, the Potency entry was “inactive”.

On to `OCCO`, for which the Potency entry is “inactive”.

`NS(=O)(=O)c1cc2c(cc1Cl)NCNS2(=O)=O`: the Potency result is “inactive”.

Consider `O=C(O)Cc1ccccc1Nc1c(Cl)cccc1Cl`, for which the Potency entry was “inactive”.

With `CC(C)(C#N)c1cc(Cn2cncn2)cc(C(C)(C)C#N)c1`, the Potency entry is “inactive”.

In the case of `C[C@]12CC[C@@H]3c4ccc(O)cc4CC[C@H]3[C@@H]1C[C@@H](O)[C@@H]2O`, the Potency entry was “inactive”.

Regarding `CC[C@H](C)C(=O)O[C@H]1C[C@@H](C)C=C2C=C[C@H](C)[C@H](CC[C@@H]3C[C@@H](O)CC(=O)O3)[C@H]21`, the Potency is 69.6 µM (active) and inactive.

As for `Cc1nnc(NS(=O)(=O)c2ccc(N)cc2)s1`, the Potency result was “inactive”.

As to `NC(=O)c1ccccc1O`, the Potency result was “inactive”.

As to `CC(C)Cc1ccc(C(C)C(=O)O)cc1` (stereo not given), the Potency entry was “inactive”.

Take `CC(C)(Oc1ccc(Cl)cc1)C(=O)O`: the Potency entry was “inactive”.

With `COc1ccccc1OCC(O)CO` (stereo not given), the Potency entry was “inactive”.

Consider `NC(=O)c1cccnc1`, for which the Potency entry is “inactive”.

As for `CC(=O)[C@@]1(O)CC[C@H]2[C@@H]3C[C@H](C)C4=CC(=O)C=C[C@]4(C)[C@@]3(F)[C@@H](O)C[C@@]21C`, the Potency entry is “inactive”.

Regarding `CC(=O)Nc1nnc(S(N)(=O)=O)s1`, the Potency result is “inactive”.

For the compound `NNCCc1ccccc1`, the Potency result is “inactive”.

`CCOC(N)=O`: the Potency result is “inactive”.

For the compound `CCCCCCc1ccc(O)cc1O`, the Potency was 48.7 µM (active) and inactive.

The next assay can be described thus: Nuclear factor erythroid 2-related factor 2/antioxidant responsive element (Nrf2/ARE) small molecule agonists: luciferase reporter gene qHTS assay in human keratinocytes (AID 1919969; calls by dose curve; further: nearly all actives have a fitted effect of over 35% in size). Conditions: KeratinoSens HaCaT ARE-luciferase, luminescence, 24 h; series mostly up to 92.4 µM.
For `O=C1O[C@H]([C@H](O)CO)C(O)=C1O`, the Potency entry is “inactive”.

Consider `COC(=O)c1ccc(O)cc1`, for which the Potency result is “inactive”.

Regarding `S=c1nc[nH]c2nc[nH]c12`, the Potency result is “inactive”.

With `C[C@]12CCC(=O)C=C1CC[C@@H]1[C@@H]2C(=O)C[C@@]2(C)[C@H]1CC[C@]2(O)C(=O)CO`, the Potency entry is “inactive”.

Consider `C/C=C/C(=O)N(CC)c1ccccc1C`, for which the Potency result was “inactive”.

For `O=c1c(-c2ccc(O)cc2)coc2cc(O)cc(O)c12`, the Potency result was “inactive and 15 µM (active)”.

For `CN(N=O)C(=O)N[C@@H]1[C@@H](O)[C@H](O)[C@@H](CO)O[C@@H]1O`, the Potency result is “inactive”.

As for `CCCCC1C(=O)N(c2ccccc2)N(c2ccccc2)C1=O`, the Potency result was “inactive”.

In the case of `CC12CCC(CC1)C(C)(C)O2`, the Potency entry is “inactive”.

On to `OC[C@@H](O)[C@@H](O)[C@H](O)[C@H](O)CO`, for which the Potency result was “inactive”.

Turning to `CCCN(CCC)S(=O)(=O)c1ccc(C(=O)O)cc1`, the Potency entry was “inactive”.

Regarding `Cc1ncc([N+](=O)[O-])n1CCO`, the Potency result is “inactive”.

Turning to `CCCCOC(=O)c1ccc(N)cc1`, the Potency result was “inactive”.

On to `C#C[C@]1(O)CC[C@H]2[C@@H]3CCC4=CC(=O)CC[C@@H]4[C@H]3CC[C@@]21CC`, for which the Potency result was “inactive”.

With `c1ccc2c(c1)c1cccc3ccc4cccc2c4c31`, the Potency result is “inactive”.

Regarding `CC1(C)O[C@@H]2C[C@H]3[C@@H]4C[C@H](F)C5=CC(=O)CC[C@]5(C)[C@H]4[C@@H](O)C[C@]3(C)[C@]2(C(=O)CO)O1`, the Potency result is “inactive”.

As for `CC(C)=CCC/C(C)=C/CO`, the Potency result is “inactive”.

Consider `CN1C(C(=O)Nc2ccccn2)=C(O)c2ccccc2S1(=O)=O`, for which the Potency result is “inactive”.

As to `Cc1noc(NS(=O)(=O)c2ccc(N)cc2)c1C`, the Potency result is “inactive”.

On to `Cc1cc(=O)n(-c2ccccc2)n1C`, for which the Potency entry is “inactive”.

In the case of `CC(C)(Oc1ccc(C2CC2(Cl)Cl)cc1)C(=O)O` (stereo not given), the Potency result is “inactive”.

For the compound `OC[C@@H](O)[C@@H](O)[C@H](O)[C@@H](O)CO`, the Potency entry was “inactive”.

Regarding `OC(Cn1cncn1)(Cn1cncn1)c1ccc(F)cc1F`, the Potency entry was “inactive”.

On to `OCCO`, for which the Potency result was “inactive”.

Turning to `NS(=O)(=O)c1cc2c(cc1Cl)NCNS2(=O)=O`, the Potency entry was “inactive”.

`O=C(O)Cc1ccccc1Nc1c(Cl)cccc1Cl`: the Potency entry is “inactive”.

`CC(C)(C#N)c1cc(Cn2cncn2)cc(C(C)(C)C#N)c1`: the Potency result was “inactive”.

In the case of `C[C@]12CC[C@@H]3c4ccc(O)cc4CC[C@H]3[C@@H]1C[C@@H](O)[C@@H]2O`, the Potency result was “inactive”.

With `CC[C@H](C)C(=O)O[C@H]1C[C@@H](C)C=C2C=C[C@H](C)[C@H](CC[C@@H]3C[C@@H](O)CC(=O)O3)[C@H]21`, the Potency entry was “inactive”.

Take `Cc1nnc(NS(=O)(=O)c2ccc(N)cc2)s1`: the Potency entry was “inactive”.

Take `NC(=O)c1ccccc1O`: the Potency result was “inactive”.

In the case of `CC(C)Cc1ccc(C(C)C(=O)O)cc1` (stereo not given), the Potency result was “inactive”.

Take `CC(C)(Oc1ccc(Cl)cc1)C(=O)O`: the Potency result was “inactive”.

`COc1ccccc1OCC(O)CO` (stereo not given): the Potency entry was “inactive”.

As for `NC(=O)c1cccnc1`, the Potency result was “inactive”.

For the compound `CC(=O)[C@@]1(O)CC[C@H]2[C@@H]3C[C@H](C)C4=CC(=O)C=C[C@]4(C)[C@@]3(F)[C@@H](O)C[C@@]21C`, the Potency result is “inactive”.

In the case of `CC(=O)Nc1nnc(S(N)(=O)=O)s1`, the Potency result was “inactive”.

Consider `NNCCc1ccccc1`, for which the Potency was 3.87 µM (active) and 8.41 µM (active).

In the case of `CCOC(N)=O`, the Potency entry is “inactive”.

In the case of `CCCCCCc1ccc(O)cc1O`, the Potency entry was “inactive”.

These data come from PubChem BioAssay (Tox21).
